Test results: PMC7862700, “An all-to-all approach to the identification of sequence-specific readers for epigenetic DNA modifications on cytosine”

Columns and labels:
Test in all cases: DAPPL (digital affinity profiling via proximity ligation, sequencing); 10 mM Tris-HCl pH 7.5, 50 mM NaCl, 1 mM DTT, 4% glycerol, room temperature, 30 min; GST-TFs on glutathione beads, 16-mer random dsDNA library, 0.1% formaldehyde crosslink after washing; high values mean tight binding
FEV = biological target: T1, FEV (Homo sapiens, UniProt Q99581 1-238); conditions: protein: recombinant; tags: N-terminal GST; dsDNA, one strand shown
T1 sequence: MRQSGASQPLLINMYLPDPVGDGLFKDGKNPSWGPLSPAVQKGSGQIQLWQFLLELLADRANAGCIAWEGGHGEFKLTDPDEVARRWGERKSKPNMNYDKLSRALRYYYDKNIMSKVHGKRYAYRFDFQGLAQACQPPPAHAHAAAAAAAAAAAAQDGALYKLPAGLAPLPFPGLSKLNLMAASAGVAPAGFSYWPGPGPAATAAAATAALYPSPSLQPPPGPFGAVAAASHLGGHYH
How it was run: (§1)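 Binding signal is given per hexamer as its read frequency for a factor divided by its frequency in the tag-only sample. GST-fused human transcription factors were expressed in yeast, captured on glutathione beads, barcoded with DNA and pooled with that sample, then incubated with 200 nmole of a 16-mer random double-stranded DNA library in Tris/NaCl/DTT/glycerol buffer for 30 min at room temperature. The pools were then washed, crosslinked, proximity-ligated, amplified by PCR and sequenced on an Illumina NextSeq500.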

ETV5 = ETV5 (Homo sapiens, UniProt P41161 1-510); conditions: protein: recombinant; tags: N-terminal GST; dsDNA, one strand shown
How it was run: as §1

HSF1 = HSF1 (Homo sapiens, UniProt Q00613 1-529); conditions: protein: recombinant; tags: N-terminal GST; chain copies: 3; dsDNA, one strand shown
How it was run: as §1

SPIC = biological target: T2, SPIC (Homo sapiens, UniProt Q8N5J4 1-248); conditions: protein: recombinant; tags: N-terminal GST; dsDNA, one strand shown
T2 sequence: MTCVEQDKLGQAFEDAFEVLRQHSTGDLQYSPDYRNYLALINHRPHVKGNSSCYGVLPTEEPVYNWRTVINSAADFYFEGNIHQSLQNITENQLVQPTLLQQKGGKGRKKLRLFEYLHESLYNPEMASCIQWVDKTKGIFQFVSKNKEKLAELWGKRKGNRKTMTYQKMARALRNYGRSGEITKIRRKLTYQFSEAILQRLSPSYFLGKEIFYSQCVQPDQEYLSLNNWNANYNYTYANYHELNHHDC
How it was run: as §1

ELF4 = ELF4 (Homo sapiens, UniProt Q99607 1-663); conditions: protein: recombinant; tags: N-terminal GST; dsDNA, one strand shown
How it was run: as §1

ELK4 = biological target: T3, ELK4 (Homo sapiens, UniProt P28324-2 1-405); conditions: protein: recombinant; tags: N-terminal GST; dsDNA, one strand shown
T3 sequence: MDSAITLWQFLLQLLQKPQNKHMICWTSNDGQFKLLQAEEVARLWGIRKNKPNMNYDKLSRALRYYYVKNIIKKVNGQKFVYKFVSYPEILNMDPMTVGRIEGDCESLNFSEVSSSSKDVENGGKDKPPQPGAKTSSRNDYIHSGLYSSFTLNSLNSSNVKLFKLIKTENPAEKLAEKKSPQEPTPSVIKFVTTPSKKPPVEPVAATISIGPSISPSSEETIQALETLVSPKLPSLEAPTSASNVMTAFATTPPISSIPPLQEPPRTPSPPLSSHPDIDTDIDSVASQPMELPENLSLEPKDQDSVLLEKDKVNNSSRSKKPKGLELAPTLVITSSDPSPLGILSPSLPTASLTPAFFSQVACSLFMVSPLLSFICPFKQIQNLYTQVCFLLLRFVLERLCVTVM
How it was run: as §1

ETV2 = biological target: T4, ETV2 (Homo sapiens, UniProt O00321 1-342); conditions: protein: recombinant; tags: N-terminal GST; dsDNA, one strand shown
T4 sequence: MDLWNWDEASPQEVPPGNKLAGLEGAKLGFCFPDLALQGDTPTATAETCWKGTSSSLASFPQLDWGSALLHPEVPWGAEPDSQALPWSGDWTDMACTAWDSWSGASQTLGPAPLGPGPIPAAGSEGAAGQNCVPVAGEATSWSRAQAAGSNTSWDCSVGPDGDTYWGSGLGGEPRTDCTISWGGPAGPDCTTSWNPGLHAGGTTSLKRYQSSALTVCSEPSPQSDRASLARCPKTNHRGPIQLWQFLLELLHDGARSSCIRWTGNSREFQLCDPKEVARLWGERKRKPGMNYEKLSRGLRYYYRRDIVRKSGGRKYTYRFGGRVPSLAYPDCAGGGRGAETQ
How it was run: as §1

ELF3 = biological target: T5, ELF3 (Homo sapiens, UniProt P78545 1-371); conditions: protein: recombinant; tags: N-terminal GST; dsDNA, one strand shown
T5 sequence: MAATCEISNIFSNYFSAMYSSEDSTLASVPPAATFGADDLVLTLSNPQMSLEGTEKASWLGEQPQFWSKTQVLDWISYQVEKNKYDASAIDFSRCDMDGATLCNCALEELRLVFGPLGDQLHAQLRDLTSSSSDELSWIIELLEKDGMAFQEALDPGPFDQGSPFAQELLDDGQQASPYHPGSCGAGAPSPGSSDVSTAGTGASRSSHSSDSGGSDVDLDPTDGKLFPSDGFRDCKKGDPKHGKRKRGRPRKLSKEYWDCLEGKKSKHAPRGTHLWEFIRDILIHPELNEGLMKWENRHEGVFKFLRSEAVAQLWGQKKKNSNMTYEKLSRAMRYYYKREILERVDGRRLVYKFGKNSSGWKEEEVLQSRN
How it was run: as §1

CRX = CRX (Homo sapiens, UniProt O43186 1-299); conditions: protein: recombinant; tags: N-terminal GST; dsDNA, one strand shown
How it was run: as §1

ETV1 = ETV1 (Homo sapiens, UniProt P50549 1-477); conditions: protein: recombinant; tags: N-terminal GST; dsDNA, one strand shown
How it was run: as §1

ERF = biological target: T6, ERF (Homo sapiens, UniProt P50548 1-548); conditions: protein: recombinant; tags: N-terminal GST; dsDNA, one strand shown
T6 sequence: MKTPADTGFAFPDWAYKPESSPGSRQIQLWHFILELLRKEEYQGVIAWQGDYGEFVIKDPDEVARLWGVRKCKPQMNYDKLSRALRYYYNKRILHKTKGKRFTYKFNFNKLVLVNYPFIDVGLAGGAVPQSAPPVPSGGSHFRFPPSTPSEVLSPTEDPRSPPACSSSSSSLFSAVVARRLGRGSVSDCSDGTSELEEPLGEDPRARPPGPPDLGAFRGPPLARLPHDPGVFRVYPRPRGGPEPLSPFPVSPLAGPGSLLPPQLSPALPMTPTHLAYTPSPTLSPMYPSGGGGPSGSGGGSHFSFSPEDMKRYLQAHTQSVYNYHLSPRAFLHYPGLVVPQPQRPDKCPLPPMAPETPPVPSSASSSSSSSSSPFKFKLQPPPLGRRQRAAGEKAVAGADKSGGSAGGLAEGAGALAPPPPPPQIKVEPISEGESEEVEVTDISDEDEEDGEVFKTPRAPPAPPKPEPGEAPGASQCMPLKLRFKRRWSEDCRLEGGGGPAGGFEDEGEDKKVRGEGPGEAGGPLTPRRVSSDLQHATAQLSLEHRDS
How it was run: as §1

ETV3L = biological target: T7, ETV3L (Homo sapiens, UniProt Q6ZN32 1-361); conditions: protein: recombinant; tags: N-terminal GST; dsDNA, one strand shown
T7 sequence: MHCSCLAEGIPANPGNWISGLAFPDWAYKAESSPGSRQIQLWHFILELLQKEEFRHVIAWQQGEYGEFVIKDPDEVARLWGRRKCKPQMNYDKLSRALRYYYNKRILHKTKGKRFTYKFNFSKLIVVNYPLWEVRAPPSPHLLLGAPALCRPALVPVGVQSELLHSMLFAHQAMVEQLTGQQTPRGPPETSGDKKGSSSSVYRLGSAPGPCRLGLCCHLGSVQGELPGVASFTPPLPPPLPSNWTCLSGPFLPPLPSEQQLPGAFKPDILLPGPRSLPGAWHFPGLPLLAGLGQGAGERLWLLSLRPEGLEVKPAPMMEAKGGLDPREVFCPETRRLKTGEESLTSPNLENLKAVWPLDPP
How it was run: as §1

ETS2 = biological target: T8, ETS2 (Homo sapiens, UniProt P15036 1-469); conditions: protein: recombinant; tags: N-terminal GST; dsDNA, one strand shown
T8 sequence: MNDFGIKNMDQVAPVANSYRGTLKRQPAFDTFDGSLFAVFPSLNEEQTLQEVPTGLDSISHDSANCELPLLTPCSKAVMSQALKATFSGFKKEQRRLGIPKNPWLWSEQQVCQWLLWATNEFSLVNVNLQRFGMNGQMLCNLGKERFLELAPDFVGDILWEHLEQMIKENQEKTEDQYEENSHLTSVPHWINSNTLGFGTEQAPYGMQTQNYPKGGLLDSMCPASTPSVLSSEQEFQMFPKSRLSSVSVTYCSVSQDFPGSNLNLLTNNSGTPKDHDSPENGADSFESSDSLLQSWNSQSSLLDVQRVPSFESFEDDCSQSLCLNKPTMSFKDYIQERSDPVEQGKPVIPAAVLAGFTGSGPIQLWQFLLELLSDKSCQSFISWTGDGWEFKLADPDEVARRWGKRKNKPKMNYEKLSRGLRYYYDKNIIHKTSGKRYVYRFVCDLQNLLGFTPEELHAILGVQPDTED
How it was run: as §1

SPDEF = biological target: T9, SPDEF (Homo sapiens, UniProt O95238 1-335); conditions: protein: recombinant; tags: N-terminal GST; dsDNA, one strand shown
T9 sequence: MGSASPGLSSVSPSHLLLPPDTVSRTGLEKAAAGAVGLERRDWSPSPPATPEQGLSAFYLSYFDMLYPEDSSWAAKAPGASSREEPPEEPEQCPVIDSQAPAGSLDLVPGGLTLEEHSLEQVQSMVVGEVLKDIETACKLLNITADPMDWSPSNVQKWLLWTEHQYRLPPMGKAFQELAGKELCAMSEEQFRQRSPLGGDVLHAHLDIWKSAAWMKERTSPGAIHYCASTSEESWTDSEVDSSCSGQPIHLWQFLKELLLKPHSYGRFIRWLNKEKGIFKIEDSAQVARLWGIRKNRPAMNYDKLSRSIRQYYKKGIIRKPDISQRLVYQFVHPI
How it was run: as §1

ETV7 = biological target: T10, ETV7 (Homo sapiens, UniProt Q9Y603 1-341); conditions: protein: recombinant; tags: N-terminal GST; dsDNA, one strand shown
T10 sequence: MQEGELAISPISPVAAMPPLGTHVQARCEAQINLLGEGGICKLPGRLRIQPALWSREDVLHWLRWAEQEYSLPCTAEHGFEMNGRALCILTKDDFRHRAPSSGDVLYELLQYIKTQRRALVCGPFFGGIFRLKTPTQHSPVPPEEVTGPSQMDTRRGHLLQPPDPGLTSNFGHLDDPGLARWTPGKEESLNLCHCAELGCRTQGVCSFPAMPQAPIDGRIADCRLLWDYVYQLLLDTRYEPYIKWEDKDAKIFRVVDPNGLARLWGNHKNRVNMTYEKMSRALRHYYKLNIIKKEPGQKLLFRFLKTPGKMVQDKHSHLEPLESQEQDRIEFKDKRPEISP
How it was run: as §1

ELF5 = biological target: T11, ELF5 (Homo sapiens, UniProt Q9UKW6-2 1-255); conditions: protein: recombinant; tags: N-terminal GST; dsDNA, one strand shown
T11 sequence: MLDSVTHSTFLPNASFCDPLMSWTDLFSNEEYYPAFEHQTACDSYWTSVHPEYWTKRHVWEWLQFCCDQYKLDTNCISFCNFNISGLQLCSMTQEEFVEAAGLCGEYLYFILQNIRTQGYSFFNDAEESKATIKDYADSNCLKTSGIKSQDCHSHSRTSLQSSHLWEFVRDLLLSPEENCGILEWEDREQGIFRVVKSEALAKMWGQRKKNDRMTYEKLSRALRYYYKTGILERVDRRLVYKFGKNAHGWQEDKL
How it was run: as §1

ETV3 = biological target: T12, ETV3 (Homo sapiens, UniProt P41162-2 1-143); conditions: protein: recombinant; tags: N-terminal GST; dsDNA, one strand shown
T12 sequence: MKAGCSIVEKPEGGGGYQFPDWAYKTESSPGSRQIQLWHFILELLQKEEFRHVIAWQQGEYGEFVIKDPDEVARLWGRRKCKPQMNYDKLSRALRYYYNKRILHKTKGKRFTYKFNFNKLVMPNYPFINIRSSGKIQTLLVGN
How it was run: as §1

ETV6 = ETV6 (Homo sapiens, UniProt P41212 1-452); conditions: protein: recombinant; tags: N-terminal GST; dsDNA, one strand shown
How it was run: as §1

CRX, sequence (O43186 whole entry): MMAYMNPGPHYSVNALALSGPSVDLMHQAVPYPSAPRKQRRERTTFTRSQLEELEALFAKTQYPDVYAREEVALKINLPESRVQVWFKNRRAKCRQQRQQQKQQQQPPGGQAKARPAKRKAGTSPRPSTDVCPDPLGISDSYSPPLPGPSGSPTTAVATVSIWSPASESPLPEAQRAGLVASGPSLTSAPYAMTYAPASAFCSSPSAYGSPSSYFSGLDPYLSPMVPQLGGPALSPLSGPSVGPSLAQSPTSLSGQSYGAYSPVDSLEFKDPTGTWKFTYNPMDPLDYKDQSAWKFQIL
ETV6, sequence (P41212 whole entry): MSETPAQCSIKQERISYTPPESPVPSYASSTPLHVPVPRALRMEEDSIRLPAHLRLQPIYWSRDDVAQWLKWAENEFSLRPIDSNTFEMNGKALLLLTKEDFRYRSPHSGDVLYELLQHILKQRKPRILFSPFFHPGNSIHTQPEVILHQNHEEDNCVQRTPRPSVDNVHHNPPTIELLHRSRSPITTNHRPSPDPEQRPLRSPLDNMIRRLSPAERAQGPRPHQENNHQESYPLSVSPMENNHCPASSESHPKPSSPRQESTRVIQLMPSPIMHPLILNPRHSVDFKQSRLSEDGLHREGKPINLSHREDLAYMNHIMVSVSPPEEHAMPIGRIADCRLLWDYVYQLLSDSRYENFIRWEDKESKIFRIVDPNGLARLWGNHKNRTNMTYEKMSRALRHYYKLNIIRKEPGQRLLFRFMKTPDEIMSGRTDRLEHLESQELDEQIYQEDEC
ELF4, sequence (Q99607 whole entry): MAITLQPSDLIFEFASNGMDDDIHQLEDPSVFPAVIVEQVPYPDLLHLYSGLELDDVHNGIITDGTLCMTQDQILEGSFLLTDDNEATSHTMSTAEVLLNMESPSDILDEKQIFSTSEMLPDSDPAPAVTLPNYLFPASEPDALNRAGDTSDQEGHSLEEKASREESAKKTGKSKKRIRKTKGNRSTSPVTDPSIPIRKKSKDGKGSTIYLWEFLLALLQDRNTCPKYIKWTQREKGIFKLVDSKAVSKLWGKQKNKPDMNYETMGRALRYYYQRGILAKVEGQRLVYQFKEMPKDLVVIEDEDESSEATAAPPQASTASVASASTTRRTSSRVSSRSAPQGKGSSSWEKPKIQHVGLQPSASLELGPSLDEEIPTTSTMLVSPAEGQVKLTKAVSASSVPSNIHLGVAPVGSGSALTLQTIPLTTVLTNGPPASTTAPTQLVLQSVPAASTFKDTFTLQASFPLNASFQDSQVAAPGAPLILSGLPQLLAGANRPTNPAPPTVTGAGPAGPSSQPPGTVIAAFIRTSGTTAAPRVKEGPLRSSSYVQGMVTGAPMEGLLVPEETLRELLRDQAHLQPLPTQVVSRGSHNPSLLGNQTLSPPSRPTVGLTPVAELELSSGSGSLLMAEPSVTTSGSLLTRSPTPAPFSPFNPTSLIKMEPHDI
HSF1, sequence (Q00613 whole entry): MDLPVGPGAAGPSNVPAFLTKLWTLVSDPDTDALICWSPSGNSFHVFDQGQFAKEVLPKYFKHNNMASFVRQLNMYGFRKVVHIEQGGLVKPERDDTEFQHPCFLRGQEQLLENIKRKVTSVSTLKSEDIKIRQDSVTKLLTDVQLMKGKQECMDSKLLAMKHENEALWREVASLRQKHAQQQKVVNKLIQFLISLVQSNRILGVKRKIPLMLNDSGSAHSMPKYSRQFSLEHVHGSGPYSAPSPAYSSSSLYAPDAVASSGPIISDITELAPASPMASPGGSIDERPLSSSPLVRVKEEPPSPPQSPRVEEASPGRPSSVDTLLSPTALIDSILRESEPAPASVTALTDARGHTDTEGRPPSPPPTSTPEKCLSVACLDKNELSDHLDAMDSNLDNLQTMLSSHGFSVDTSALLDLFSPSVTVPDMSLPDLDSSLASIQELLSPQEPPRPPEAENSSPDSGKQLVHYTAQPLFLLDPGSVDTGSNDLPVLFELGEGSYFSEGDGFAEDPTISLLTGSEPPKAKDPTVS
ETV1, sequence (P50549 whole entry): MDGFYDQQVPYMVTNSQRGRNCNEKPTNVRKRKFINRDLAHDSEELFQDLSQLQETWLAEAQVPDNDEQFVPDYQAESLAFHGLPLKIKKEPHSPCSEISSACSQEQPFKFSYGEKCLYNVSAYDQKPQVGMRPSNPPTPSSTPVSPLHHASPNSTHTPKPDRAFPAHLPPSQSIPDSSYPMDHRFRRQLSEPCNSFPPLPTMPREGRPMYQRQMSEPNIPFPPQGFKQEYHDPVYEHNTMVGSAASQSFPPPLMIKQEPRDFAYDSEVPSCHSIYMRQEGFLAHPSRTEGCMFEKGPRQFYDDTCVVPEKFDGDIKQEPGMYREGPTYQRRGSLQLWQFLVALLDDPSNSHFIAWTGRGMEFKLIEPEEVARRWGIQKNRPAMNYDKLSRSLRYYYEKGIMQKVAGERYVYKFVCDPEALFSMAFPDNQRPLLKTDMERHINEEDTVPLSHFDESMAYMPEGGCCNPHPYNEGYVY
ETV5, sequence (P41161 whole entry): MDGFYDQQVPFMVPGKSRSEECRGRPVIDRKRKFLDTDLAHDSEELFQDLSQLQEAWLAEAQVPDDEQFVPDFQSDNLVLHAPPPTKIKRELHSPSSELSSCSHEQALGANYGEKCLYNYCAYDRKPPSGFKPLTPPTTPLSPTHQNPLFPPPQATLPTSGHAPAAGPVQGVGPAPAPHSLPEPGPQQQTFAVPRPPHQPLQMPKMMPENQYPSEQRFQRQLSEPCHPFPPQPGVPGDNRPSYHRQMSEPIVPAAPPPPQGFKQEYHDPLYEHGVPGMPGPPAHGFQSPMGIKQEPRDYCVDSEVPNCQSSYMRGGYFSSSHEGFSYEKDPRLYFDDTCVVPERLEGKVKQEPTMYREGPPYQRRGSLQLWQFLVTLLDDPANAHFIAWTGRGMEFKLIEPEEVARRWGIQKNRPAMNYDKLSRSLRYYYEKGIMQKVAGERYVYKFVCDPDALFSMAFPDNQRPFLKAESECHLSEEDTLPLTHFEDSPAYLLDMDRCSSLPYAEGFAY

TTCCAT
binding signal (FEV): 1.18 fold enrichment (6-mer frequency, TF over GST control) | binding signal (ETV5): 1.36 fold enrichment (6-mer frequency, TF over GST control) | binding signal (HSF1): 1.74 fold enrichment (6-mer frequency, TF over GST control) | binding signal (SPIC): 1.19 fold enrichment (6-mer frequency, TF over GST control) | binding signal (ELF4): 1.27 fold enrichment (6-mer frequency, TF over GST control) | binding signal (ELK4): 1.42 fold enrichment (6-mer frequency, TF over GST control) | binding signal (ETV2): 1.23 fold enrichment (6-mer frequency, TF over GST control) | binding signal (ELF3): 1.2 fold enrichment (6-mer frequency, TF over GST control) | binding signal (CRX): 1.43 fold enrichment (6-mer frequency, TF over GST control) | binding signal (ETV1): 1.25 fold enrichment (6-mer frequency, TF over GST control) | binding signal (ERF): 1.24 fold enrichment (6-mer frequency, TF over GST control) | binding signal (ETV3L): 1.29 fold enrichment (6-mer frequency, TF over GST control) | binding signal (ETS2): 1.25 fold enrichment (6-mer frequency, TF over GST control) | binding signal (SPDEF): 1.2 fold enrichment (6-mer frequency, TF over GST control) | binding signal (ETV7): 1.27 fold enrichment (6-mer frequency, TF over GST control) | binding signal (ELF5): 1.26 fold enrichment (6-mer frequency, TF over GST control) | binding signal (ETV3): 1.32 fold enrichment (6-mer frequency, TF over GST control) | binding signal (ETV6): 1.4 fold enrichment (6-mer frequency, TF over GST control)
